Bioassay records as filed in PubChem BioAssay.
The full list was thinned out, with hits kept by preference.
GluA2 TARP mod = modulators of AMPA receptor GluA2-stargazin complexes; O88602+P19491; HEK293 GluA2+stargazin, membrane potential dye (FDSS), glutamate EC50; hits were called plate by plate, in both directions; calls only at 30 µM; 3.5% of 40,000 active; AID 1259245;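 active = any of four per-well response measures lying three or more SD from its plate-wide compound average, in either direction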
GIRK2 activator = GIRK2 channel activators by thallium flux; HEK293 GIRK2/NPY4 cells, thallium flux fluorescence; 34,000 tested, under 10 active; P48051; activation (% efficacy), % for hits at 37.5 µM;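 active = primary screen hit, no activity in plain HEK293 cells, and in GIRK2-only cells above 5% efficacy rising with concentration; inactive = the rest, including fluorescent compounds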;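 note: efficacy is normalized control-subtracted fluorescence 15 s after thallium addition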
Numbers without * were called inactive; i = inactive; · = not tested or not shown; + = active, no number.

SMILES	GluA2 TARP mod	GIRK2 activator
Cn1c(=O)c2cc(C(=O)NCCc3ccc(S(N)(=O)=O)cc3)sc2n(C)c1=O	+	i
COc1cc(/C=C2\SC(=S)N(c3cccc(C)c3C)C2=O)cc(OC)c1OC	+	·
COc1ccc(CCNC(=O)COc2ccc(C(C)C)c(C)c2)cc1OC	+	i
COc1ccc(Cl)cc1NC(=O)C(=O)NCC(c1cccc2ccccc12)N(C)C (stereo not given)	·	i
Cc1ccc(NC(=O)C(=O)NCC(c2cccn2C)N(C)C)cc1F (stereo not given)	i	i
O=C(c1cccc(F)c1)N(CCCn1ccnc1)c1nc2c(F)cccc2s1	+	i
Cn1ccnc1N1CCN(C(=O)c2ccc3c(c2)OCO3)CC1	i	i
COc1cccc2sc(N(CCN(C)C)C(=O)c3cc(C)n(C)n3)nc12	+	i
COc1cccc2cc(C(=O)Nc3nnc(-c4cc(C)nn4C)o3)oc12	+	i
Cc1cccc(C(=O)N(c2cccc(C)c2)C2C=CS(=O)(=O)C2)c1 (stereo not given)	i	·
Cc1ccc(Cl)cc1NC(=O)CCn1cncn1	i	i
Cc1ccc(S(=O)(=O)Nc2nc(CCC(=O)NCc3ccc(F)cc3)cs2)cc1	i	i
CCn1nc(C(=O)Nc2nnc(-c3ccc(OC)cc3)o2)cc1C	·	i
O=C(Cn1nc(S(=O)(=O)c2ccccc2)ccc1=O)Nc1ccccc1F	i	i
CC(=O)OC(COc1ccc(N(C)C(C)=O)cc1)Cn1c2ccccc2c2ccccc21 (stereo not given)	+	i
COc1ccc(F)cc1S(=O)(=O)N1CCCCCC1	i	·
CC(=O)c1ccc(N2CCN(C(=O)c3ccc(Cn4c(=O)[nH]c5ccccc5c4=O)cc3)CC2)cc1	i	i
O=C(NCCn1nc(-c2ccco2)ccc1=O)c1ccc2c(c1)ncn2-c1ccccc1	i	i
CC(C)N(C(=O)C(=O)c1c[nH]c2ccccc12)C(C)C	i	·
Cc1ccc(C(=O)Nc2nnc(-c3cccs3)o2)cc1C	i	·
COc1cccc(C(=O)Nc2nnc(-c3ccc(C)c(C)c3)o2)c1	i	i
Cc1cccc(CS(=O)(=O)NCC2CCN(Cc3cccs3)CC2)c1	·	i
Cn1cccc1C(O)CNC(=O)c1cc(Br)ccc1Cl (stereo not given)	i	i
CC1CCN(C(=O)CSc2ccc(NC(=O)c3cccs3)nn2)CC1	i	i
Cc1nnsc1C(=O)N1CCC(CNC(=O)/C=C/c2cccs2)CC1	i	i
SMILES	GluA2 TARP mod	GIRK2 activator
O=C(Cc1csc(Nc2ccccc2)n1)NCCc1ccccc1	i	i
N#C/C(=C\c1cccs1)c1nc2ccccc2s1	+	·
COc1ccccc1CNC(=O)CC1CCCCN1S(=O)(=O)c1ccc(Cl)cc1 (stereo not given)	i	·
COc1ccc(OC)c(-c2ccc(=O)n(Cc3cccc([N+](=O)[O-])c3)n2)c1	+	i
COc1cccc(NC(=O)Cn2c(=O)c(CNc3ccccc3)cc3ccc(OC)cc32)c1	+	·
CCNc1cc(NCCNC(=O)c2ncccn2)nc(C)n1	+	i
CCc1ccc(OCCOCC(O)CN2CCN(c3ccccc3F)CC2)cc1 (stereo not given)	i	·
COc1cccc(N2CC(c3nc4ccccc4n3Cc3ccccc3Cl)CC2=O)c1 (stereo not given)	+	·
COc1ccc(-n2c(C)cn3c4c(=O)n(Cc5ccc(C)cc5)c(=O)n(C)c4nc23)cc1	i	·
CC(=O)Nc1ccc(NC(=O)CSc2nc(=O)n(CCCO)c3c2CCCC3)cc1	i	i
Cc1ccc(S(=O)(=O)CCCC(=O)N(Cc2ccccc2)Cc2ccccc2)cc1	+	i
COc1ccc(S(=O)(=O)CC(=O)Nc2sc3c(c2C(N)=O)CCCCC3)cc1	i	i
COc1cc([N+](=O)[O-])ccc1NC(=O)c1ccc(=O)n(Cc2ccc(F)cc2)c1	+	i
COc1ccc(NC(=O)NCC(c2ccccc2Cl)N(C)C)cc1OC (stereo not given)	+	i
CCOCCCNS(=O)(=O)c1cc(Cl)c(C)cc1OC	+	·
COc1cc(C)ccc1OCC(=O)N1CCN(c2ccc3nnc(C)n3n2)CC1	+	i
COc1cc(C(=O)Nc2ccc(CC(=O)N(C)C)cc2)cc(OC)c1OC	i	i
O=C(Cn1cnc2ccccc2c1=O)N1CCN(c2ccc(-c3ccccn3)nn2)CC1	i	i
Cc1ccc(S(=O)(=O)Nc2ccc(N3CCCCS3(=O)=O)cc2)cc1	i	·
CCOc1ccccc1NC(=O)NCC1CCN(C(=O)Oc2ccccc2)CC1	i	i
O=C(Cc1cc(-c2ccc3c(c2)OCCO3)on1)NCc1ccccc1	+	i
O=C(NCCS(=O)(=O)N1CCN(c2ncccn2)CC1)c1ccc2c(c1)OCO2	i	i
O=C(CCc1csc(NC(=O)c2ccc[nH]c2=O)n1)NCc1ccc(F)cc1	+	i
Cc1ccnc(C(=O)Nc2ccncc2)n1	+	i
O=C(c1csc(Nc2ccccc2)n1)N1CCN(c2ccccc2Cl)CC1	·	i
SMILES	GluA2 TARP mod	GIRK2 activator
Cc1cn(C)nc1C(=O)Nc1nnc(-c2ccc3c(c2)CCCC3)o1	i	i
Cc1cc(N(C)C)nc(NCCNC(=O)c2cnccn2)n1	+	i
COc1ccc(Cl)cc1S(=O)(=O)NCC(O)c1cccn1C (stereo not given)	i	i
Cn1cccc(C(=O)NCC(O)(c2ccccc2)C2CC2)c1=O (stereo not given)	i	·
CC(C)n1nccc1-c1nnc(NC(=O)c2ccc(Cl)cc2Cl)o1	i	i
Cn1nc(CNC(=O)c2ccccc2C(=O)c2ccccc2)c2ccccc2c1=O	i	i
CCOC(=O)NCc1nc2ccccc2n1Cc1c(F)cccc1Cl	i	·
O=c1nc(SCc2ccc([N+](=O)[O-])cc2)c2c(n1CCCO)CCC2	i	i
Cc1nnc2ccc(N3CCN(C(=O)NCc4ccccc4)CC3)nn12	i	i
O=C(Nc1cccnc1)c1ccc(S(=O)(=O)NC2CCCC2)cc1	i	i
CCOc1ccc(N2C(=O)C3N=NN(CC(=O)Nc4ccc(OC)cc4OC)C3C2=O)cc1 (stereo not given)	i	i
COc1cccc(NC(=O)C(C)Sc2nnnn2-c2ccc(C)cc2)c1 (stereo not given)	i	·
CC1=NN(c2ccccc2)C(=O)C1C(=O)c1ccc(Br)o1 (stereo not given)	+	i
O=S(=O)(Oc1c(Cl)cc(Cl)c2cccnc12)N1CCCCCC1	i	·
COc1cccc(OC)c1C(=O)NCC(c1cccs1)N1CCOCC1 (stereo not given)	i	i
Cc1cccc(NC(=O)c2cc3c(=O)n(C)c(=O)n(C)c3s2)c1C	i	i
